# Screening data (PubChem)
# Sampled rows, rich in hits. Any-hit rate of the full collection: about 19%.
# HT1080NT lethal: kills 2HG-producing HT-1080-NT fibrosarcoma cells; HT-1080-NT fibrosarcoma viability, CellTiter-Glo ATP luminescence, 48 h; Potency, µM (series often up to 46.1 µM), for the others: at the highest dose activity, negative = less viability, most hits filed as cytotoxic; 360,000 tested, 1.6% active; AID 686970;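 also: NT is the 2HG producing partner of a matched IDH1 knockdown line; 0% = DMSO-treated cells and -100% = media-only wells without cells; nearly all actives have a fitted effect of over 55% in size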
#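 HT-1080-NT fibrosarcoma cells (2HG-overproducing), 750 cells/well in RPMI with 5% FBS, dosed after 2 h and incubated 48 h at 37C. CellTiter-Glo luminescence normalized to DMSO and no-cell wells; concentration-response curves fitted and classed.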
# HT1080 IDH1KD tx: toxicity to HT-1080 IDH1 knockdown cells (counter line). Potency, µM (highest dose often 46.1 µM), inactives show at the highest dose activity, negative = toxicity, hits mostly cytotoxic. AID 686971. HT-1080 IDH1 knockdown viability, ATP luminescence, 48 h. 360,000 tested, 2% active;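 also: 0% = DMSO wells and -100% = cell-free medium wells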
#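 Luminescent ATP read-out (CellTiter-Glo, 10 min at room temperature) after 48 h compound exposure at 37 °C gave viability of IDH1-knockdown HT-1080 cells. Activity was normalised to DMSO and cell-free wells, then fitted as concentration-response curves.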
# KB-V1 cytotox: kills drug-selected multidrug resistant KB-V1 cells. KB-V1 MDR cells viability, CellTiter-Glo, 72 h. 400,000 tested, 3.4% active. AID 1347076. Potency, µM (top dose mostly 46.1 µM), usual class: cytotoxic; also: nearly all actives have a fitted effect of over 60% in size
#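 Luminescent ATP read-out (CellTiter-Glo, 10 min) measures survival of drug-selected KB-V1 MDR cells after 72 h, 37 degrees C compound exposure. Medium: phenol-red-free DMEM, 10% FBS. Values from fitted concentration-response curves.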
# KB-3-1 tox: KB-3-1 parental cell cytotoxicity; KB-3-1 viability, CellTiter-Glo ATP luminescence, 72 h; Potency, µM (series often up to 46.1 µM), hits mostly cytotoxic; 400,000 tested, 1.4% active; also: nearly all actives have a fitted effect of over 60% in size
#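 Parental KB-3-1 adenocarcinoma cells in phenol-red-free DMEM with 10% FBS were pin-treated with compounds at several concentrations, incubated 72 h at 37 °C, and viability read by CellTiter-Glo luminescence; concentration-effect curves were fitted after normalization.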
# DT40 TDP1 no CPT: qHTS for Inhibitors of human tyrosyl-DNA phosphodiesterase 1 (TDP1): qHTS in cells in absence of CPT | DT40 Tdp1-/- hTDP1 cells, no CPT, ATP luminescence, 48 h | 420,000 tested, 15% active | Potency, µM (series often up to 46.2 µM), for inactives: at the top dose activity change, negative = growth inhibition, usual class: inhibitors | AID 686978, 2013; also: nearly all actives have a fitted effect of over 55% in size
#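 Stably hTDP1-transfected Tdp1-null chicken DT40 cells were treated with library compounds minus camptothecin and grown for at least 48 hr at 37 °C, after which cellular ATP was quantified by luminescence.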
# DT40 TDP1 CPT: DT40-hTDP1 cell growth loss with CPT | Potency, µM (doses to about 46.2 µM), for inactives: at the top dose activity change, negative = growth inhibition, actives largely listed as inhibitors | chicken DT40 Tdp1-/-;hTDP1 cells + 20 nM CPT, ATP luminescence, 48 h | 420,000 tested, 12% active; also: nearly all actives have a fitted effect of over 55% in size
#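 Cell growth measured by CellTiter-Glo luminescence after a minimum 48 h, 37 C compound exposure with 20 nM CPT in Tdp1-knockout DT40 cells stably expressing hTDP1, seeded 400/well; qHTS titration format.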
# * hit, by the source's call; i = inactive; ? = inconclusive; nt = no result given. Calls follow the shape of the dose curve; as a rule, active = well fitted curve in the direction sought with a large enough effect; inconclusive = small, poorly fitted or top-dose-only effect, or another doubt; inactive = no such curve, though single readings can be large; an effect the other way counts as inactive or inconclusive. Unless noted, % is scaled to controls: 0 for no effect and ±100 for the full control effect; potency is read from the fitted curve at half-maximal effect.
SMILES,HT1080NT lethal,HT1080 IDH1KD tx,KB-V1 cytotox,KB-3-1 tox,DT40 TDP1 no CPT,DT40 TDP1 CPT
CC(C)C[C@@H](CN1CCC[C@@H]1CN1C(=O)C(=O)NC[C@@H]1Cc1ccccc1)N1C[C@H](Cc2ccccc2)N(CC2CCCCC2)C(=O)C1=O,-23%,-30%,?,?,16µM*,?
Cc1ccc(Nc2nc(C)c(CCC(C)C)c(=O)[nH]2)cc1,8%,7%,i,i,18µM*,?
CCCCCn1c(SCC(=O)OCC)nc2cc(C(=O)N3CCC(C(N)=O)CC3)ccc2c1=O,8%,11%,i,i,-14%,?
O=C(CN1CCCc2ccccc21)Nc1ccc(F)cc1[N+](=O)[O-],-13%,-2%,i,i,-4%,?
C=CCC1(CC=C)CCCN1C(=O)c1cc(COc2ccc(F)c(F)c2)on1,-5%,-24%,i,i,?,18µM*
NC(=S)N/N=C/c1cccc(O)c1O,-17%,-21%,i,?,0.92µM*,0.58µM*
CCc1ccc(NC(=O)Cn2cc([N+](=O)[O-])nc2C)cc1,-9%,-21%,i,i,-8%,-28%
Cc1ccc(-n2c(SCC(=O)Nc3cc(S(=O)(=O)N4CCOCC4)ccc3Cl)nc3ccccc3c2=O)cc1,7%,1%,i,i,-6%,-25%
Cc1nn(-c2ccccc2)c2c1N(CCCC(=O)NCc1ccc(OC(C)C)cc1)C(=O)CS2,nt,nt,?,?,7.3µM*,15µM*
O=C(O)c1cccc(COc2ccc3c(c2)CCC3)c1,-10%,-3%,i,i,-10%,-7%
O=S(=O)(c1ccccc1)N1CCN=C1SCc1ccc(Cl)c(Cl)c1,?,-29%,i,i,18µM*,13µM*
CCn1c2ccccc2c2cc(N=C3SC(CC(=O)Nc4ccccc4OC)C(=O)N3C)ccc21 (stereo not given),6%,-2%,i,i,26µM*,?
N/C(=N\OC(=O)c1ccc2c(c1)OCO2)c1ccncc1,8%,2%,i,i,5%,3%
CCOc1ccc(S(=O)(=O)Nc2ccc(C(=O)N3CC(C)OC(C)C3)cc2)cc1 (stereo not given),4%,0%,i,i,-22%,?
c1ccc(Cn2c(Cn3c(-c4cnccn4)nc4ccccc43)nc3ccccc32)cc1,?,-16%,9.2µM*,i,?,26µM*
COc1ccccc1OCCCN1C(=O)C(=O)c2cccc(C)c21,-6%,-10%,i,?,1.5µM*,4.6µM*
C=CCN1C=CC(=C/C=C(/C#N)C(=O)OCC)C=C1,4%,5%,i,i,-11%,4%
CN(C)CCCN(C(=O)c1ccc2ccccc2c1)c1nc2cc3c(cc2s1)OCO3,?,?,i,i,?,21µM*
CC1CCC(NC(=O)c2[nH]c(C(F)(F)F)nc2-c2ccccc2)CC1 (stereo not given),-3%,-5%,?,i,-26%,-19%
Oc1ccc(/C=N/NC(=S)Nc2cccnc2)c(O)c1,?,?,i,i,8.2µM*,?
COc1ccc(CCNC(=O)c2ccccc2SC)cc1,7%,0%,?,i,-16%,15%
COCCCNC(=O)CSc1nc2cc(S(=O)(=O)N3CCCCC3)ccc2o1,-2%,-2%,?,?,-30%,-15%
N=c1c2c(-c3ccccc3)c(-c3ccccc3)oc2ncn1CCN1CCOCC1,?,?,?,?,16µM*,?
